According to PubChem BioAssay (EPA / NIEHS):
Results filed as inconclusive are left out. Activity calls are given as the source filed them. Rule for the calls: active = hit-call score of the fitted dose curve at least 0.9, where 1 is the maximum; inconclusive = response in the unintended direction; inactive = score below 0.9.

Each molecule was assayed against Steroid hormone receptor ERR1 (Homo sapiens) (UniProt P11474) (assay: ATG_ERRa_TRANS: Attagene TRANS-FACTORIAL HepG2 Assay for human Estrogen-Related Receptor alpha (ERRa) (AID 2282971)). Details: HepG2 Attagene TRANS reporter, ERRa transactivation.
Method: ATG_TRANS is a cell-based, multiplexed-readout assay that uses HepG2, a human liver cell line, with measurements taken at 24 hours after chemical dosing in a 24-well plate.ATG_ERRa_TRANS is one of 30 assay component(s) measured or calculated from the ATG_TRANS assay. It is designed to make measurements of mRNA induction, a form of inducible reporter, as detected with fluorescence intensity signals by Reverse transcription polymerase chain reaction (RT-PCR) and Capillary electrophoresis technology.Data from the assay component ATG_ERRa_TRANS was analyzed into 1 assay endpoint. This assay endpoint, ATG_ERRa_TRANS, was analyzed in the positive analysis fitting direction relative to DMSO as the negative control and baseline of activity. Using a type of inducible reporter, measures of mRNA for gain-of-signal activity can be used to understand the reporter gene at the transcription factor-level as they relate to the gene ESRRA. Furthermore, this assay endpoint can be referred to as a primary readout, because this assay has produced multiple assay endpoints where this one serves a reporter gene function. To generalize the intended target to other relatable targets, this assay endpoint is annotated to the nuclear receptor intended target family, where the subfamily is steroidal.
Human liver HepG2 cells are transiently transfected with multiple reporter transcription units (MRTUs) in 6-well plates using FuGene 6 reagent (Roche; 3 ml FuGene/1 mg DNA). The MRTU constructs are regulated by a cis-regulating element (promoter). […] A major difference between the CIS and TRANS system is that in CIS activities of endogenous TFs are measured, whereas the TRANS assay evaluates changes in activities of exogenous, chimeric NR-Gal4 proteins. […] At the end of 24 hour incubation, total RNA was isolated using TriZol reagent (Invitrogen). The isolated RNA is then reverse-transcribed using oligo(dT) primer and Mo-MLV reverse transcriptase (Invitrogen) with DNAse I (Ambion) treatment for 30 min. The one-tenth of the produced cDNA was amplified by PCR using Taq DNA polymerase (Invitrogen) and two reporter sequence-specific primers. The PCR products were fluorescently labeled by primer extension with 6-arboxyfluorescein (6-FAM) 5'-labeled reporter sequence-specific primer (2 min at 95 C, 20 s at 68 C and 10 min at 72 C) and these products were digested with 5U of HpaI (New England Biolabs) for 2h at 37 C. The fragments were purified using Qiaquick PCR columns (Qiagen), analyzed on an ABI 3130xL genetic analyzer (Applied Biosystems) with peak positions identified by using a set of X-rhodamine (ROX)-labeled MapMarker1000 molecular weight standards (BioVentures). The raw capillary electrophoresis data was processed using Attagraph software (Attagene).

Sequence of Steroid hormone receptor ERR1 (Homo sapiens) (P11474 whole entry, looked up): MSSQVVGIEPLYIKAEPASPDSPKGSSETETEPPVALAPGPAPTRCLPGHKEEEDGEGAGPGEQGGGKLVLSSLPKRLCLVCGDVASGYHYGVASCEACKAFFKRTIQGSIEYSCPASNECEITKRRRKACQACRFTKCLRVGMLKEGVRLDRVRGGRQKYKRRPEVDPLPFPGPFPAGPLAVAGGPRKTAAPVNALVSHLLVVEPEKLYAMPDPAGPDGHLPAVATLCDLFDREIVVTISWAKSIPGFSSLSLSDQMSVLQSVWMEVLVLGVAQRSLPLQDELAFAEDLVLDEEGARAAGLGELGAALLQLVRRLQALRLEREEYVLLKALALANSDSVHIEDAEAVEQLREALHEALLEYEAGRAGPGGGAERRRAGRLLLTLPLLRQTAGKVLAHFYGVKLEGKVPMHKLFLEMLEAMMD

Row | Structure (SMILES) | outcome
1 | OCc1ccccc1 | inactive
2 | Cc1cccc(O)c1C | inactive
3 | CC(C)c1nnc2ccc(-c3ocnc3-c3cc(F)ccc3F)cn12 | inactive
4 | FC(F)C(F)(F)COCC1CO1 (stereo unspecified) | inactive
5 | OC(O)(C(F)C(O)(O)C(F)(F)F)C(F)(F)F | inactive
6 | Cc1nc(-c2ccccn2)ncc1C(=O)Nn1cc(C)c2cc(F)ccc21 | inactive
7 | NNC(=O)c1ccncc1 | inactive
8 | C[Si](C)(C)C(F)(F)C(F)(F)C(F)(F)F | inactive
9 | O=S(=O)(O)c1ccc(N=Nc2c(O)ccc3cc(S(=O)(=O)O)ccc23)cc1 | inactive
10 | FC(F)(F)COC(OCC(F)(F)F)OCC(F)(F)F | inactive
11 | FC(F)=C(F)C(F)(F)C(F)(F)C(F)(F)C(F)(F)C(F)(F)C(F)(F)F | inactive
12 | S=P(N1CC1)(N1CC1)N1CC1 | inactive
13 | NCC(F)(F)C(F)(F)C(F)(F)C(F)(F)F | inactive
14 | CCCCCCCCCCCCCCCCOS(=O)(=O)O | inactive
15 | OCCC(F)(F)C(F)(F)C(F)(F)C(F)(F)F | inactive
16 | c1ccc2cc3ccccc3cc2c1 | inactive
17 | O=C(Cl)C(F)(F)C(F)(F)C(F)(F)C(=O)Cl | inactive
18 | CCCCC(CC)C(=O)OCCOCCOCCOC(=O)C(CC)CCCC (stereo unspecified) | inactive
19 | O=C(O)[C@H](O)[C@@H](O)C(=O)O | inactive
20 | C[C@@H](Oc1ccc(CNC(=O)c2cccnc2Oc2ccc3c(c2)OCO3)c(F)c1)C(=O)O | inactive
21 | CCCCCCCCN(C)C | inactive
22 | O=S(=O)(O)CCC(F)(F)C(F)(F)C(F)(F)C(F)(F)C(F)(F)C(F)(F)F | inactive
23 | FC(F)(F)C(F)(F)C(F)(F)C(F)(F)C(F)(F)C(F)(F)I | inactive
24 | OCc1c[nH]c2ccccc12 | inactive
25 | CCCCCCOC(=O)CC(CC(=O)OCCCCCC)(OC(=O)CCC)C(=O)OCCCCCC | inactive
26 | OCCNCCO | inactive
